Screening data: PubChem, National Center for Advancing Translational Sciences (NCATS)
Pol eta inh-1 = inhibitors of human DNA polymerase eta; recombinant Pol eta, fluorescent DNA replication assay; Q9Y253; actives 1.2% (n = 390,000); Potency, µM (doses to about 114 µM), inactives show at the top dose activity change, negative = inhibition, actives largely listed as inhibitors; AID 588591; also: potency is read from the fitted curve at half-maximal effect; % is scaled to controls: 0 for no effect and ±100 for the full control effect
Target sequence (Q9Y253 whole entry, looked up): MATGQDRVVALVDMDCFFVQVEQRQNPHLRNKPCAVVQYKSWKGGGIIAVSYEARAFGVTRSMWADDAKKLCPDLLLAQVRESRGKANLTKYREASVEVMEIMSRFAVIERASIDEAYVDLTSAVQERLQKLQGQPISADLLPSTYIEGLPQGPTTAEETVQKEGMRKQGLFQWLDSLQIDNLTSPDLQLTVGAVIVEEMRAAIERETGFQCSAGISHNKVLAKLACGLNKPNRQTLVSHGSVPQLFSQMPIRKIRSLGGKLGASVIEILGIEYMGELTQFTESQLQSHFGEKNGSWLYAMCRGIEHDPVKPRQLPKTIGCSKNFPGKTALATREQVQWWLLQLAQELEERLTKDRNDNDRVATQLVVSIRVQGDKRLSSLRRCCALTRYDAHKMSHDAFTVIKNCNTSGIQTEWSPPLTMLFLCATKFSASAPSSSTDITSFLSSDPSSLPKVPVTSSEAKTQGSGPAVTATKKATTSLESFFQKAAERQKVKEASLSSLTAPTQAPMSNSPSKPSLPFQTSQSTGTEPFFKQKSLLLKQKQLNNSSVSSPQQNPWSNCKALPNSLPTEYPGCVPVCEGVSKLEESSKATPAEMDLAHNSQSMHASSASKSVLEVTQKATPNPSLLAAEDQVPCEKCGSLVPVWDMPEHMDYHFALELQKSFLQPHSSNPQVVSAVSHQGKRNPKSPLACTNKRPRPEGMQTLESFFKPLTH
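Fluorescent replication assay: 50 nM final substrate added after a 15 min room-temperature compound preincubation with 10 nM enzyme. Signal taken at 0 min and again at 10 min.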
GLS inh = glutaminase GLS (human) inhibition; GLS enzymatic activity, qHTS titration; actives 0.21% (n = 410,000); Potency, µM (top dose mostly 45.5 µM), for the others: top-dose activity change, negative = inhibition, most hits filed as inhibitors; AID 624170; also: potency is read from the fitted curve at half-maximal effect; % is scaled to controls: 0 for no effect and ±100 for the full control effect
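Enzyme dispensed in phosphate buffer (45 mM, pH 8.2, 0.02% Tween-20), compounds pinned in, then 1 mM L-glutamine solution and the glutamate oxidase–HRP–Amplex Red mix added; fluorescence read immediately and again after 30 min at room temperature.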
Pol iota inh = inhibitors of human DNA polymerase iota; Potency, µM (top dose mostly 115 µM), for inactives: top-dose activity, negative = inhibition, usual class: inhibitors; AID 588590; actives 1% (n = 390,000); Pol iota fluorescent replication assay, 10 min; also: potency is read from the fitted curve at half-maximal effect
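Pol iota at 10 nM preincubated 15 min with compounds at room temperature; reaction started with fluorescent substrate, 50 nM final. Fluorescence read kinetically at 0 and 10 min; buffer-only wells as negative control.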
Pol kappa inh-1 = inhibitors of human DNA polymerase kappa; Q9UBT6; purified Pol kappa, fluorescent DNA synthesis assay, 10 min; Potency, µM (series often up to 107 µM), for the others: at the top dose activity, negative = inhibition, hits mostly inhibitors; actives 0.53% (n = 400,000); also: potency is read from the fitted curve at half-maximal effect; % is scaled to controls: 0 for no effect and ±100 for the full control effect
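50 nM final substrate added after 15 min RT preincubation of 10 nM Pol kappa with compound; fluorescence read at 0 and 10 min.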
Pol beta inh = DNA polymerase beta (human) inhibition. Pol beta primer extension/strand displacement, fluorescence kinetic. Potency, µM (series often up to 114 µM), inactives show at the highest dose activity change, negative = inhibition, actives largely listed as inhibitors. actives 1.3% (n = 340,000). P06746; also: potency is read from the fitted curve at half-maximal effect; % is scaled to controls: 0 for no effect and ±100 for the full control effect
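10 nM enzyme + cpd, 15 min RT; start with substrate 50 nM final; read 0 min and after 10 min RT. Corrected, normalized data; 4-parameter Hill curve fit.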
APE1 inh = inhibitors of human APE1 endonuclease. P27695. recombinant APE1, TAMRA/BHQ-2 abasic DNA cleavage fluorescence. Potency, µM (highest dose often 65.8 µM), without a hit: at the highest dose activity change, negative = inhibition, most hits filed as inhibitors. actives 0.35% (n = 350,000). AID 2517;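 also: potency is read from the fitted curve at half-maximal effect; plate controls were vehicle for no effect and reference inhibitor for full effect; nearly all actives have a fitted effect of over 55% in size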
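Quantitative HTS: incision of a TAMRA/BHQ-2 double-stranded substrate bearing a tetrahydrofuran abasic site by 0.75 nM APE1 raises fluorescence. Substrate 50 nM final, added after 15 min compound preincubation at room temperature; progress as third-minus-first kinetic read difference.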
POLI cherry-pick = Inhibitors of human DNA polymerase iota, confirmation; shares compounds with Pol kappa inh-1; Pol iota primer extension, TAMRA/BHQ fluorescence; Potency, µM, hits mostly inhibitors; actives 77% (n = 1,500); also: potency is read from the fitted curve at half-maximal effect
GALK confirm = confirmation of human galactokinase (GALK) inhibitors; purified GALK, Kinase-Glo ATP depletion luminescence; AID 2015; shares compounds with Pol eta inh-1; actives 70% (n = 150); Potency, µM (series often up to 115 µM), for the others: top-dose activity, negative = inhibition, actives largely listed as inhibitors
Redox cycling = redox cycling activity in phenol red-HRP assay; shares compounds with Pol eta inh-1; Phenol red-HRP H2O2 redox cycling, absorbance 600 nm; Potency, µM (series often up to 115 µM), inactives show top-dose activity change, negative = H2O2 signal, usual class: inhibitors; actives 40% (n = 150); AID 2035
HEK293 viability = counter-screen for GALK inhibitors: HEK293 cell cytotoxicity; AID 2547; shares compounds with Pol eta inh-1; actives 10% (n = 170); Potency, µM (top dose mostly 46.1 µM), for inactives: at the top dose activity change, negative = cytotoxicity, usual class: inhibitors; HEK-293 viability, ATP luminescence (CellTiter-Glo), 24/48 h; also: potency is read from the fitted curve at half-maximal effect; % is scaled to controls: 0 for no effect and ±100 for the full control effect
Pol kappa inh-2 = confirmation of human DNA polymerase kappa inhibitors; purified Pol-kappa, fluorescent strand-displacement substrate; actives 76% (n = 920); shares compounds with Pol eta inh-1; Potency, µM, hits mostly inhibitors; also: potency is read from the fitted curve at half-maximal effect
Pol eta inh-2 = confirmation of human DNA polymerase eta inhibitors | AID 720502 | Potency, µM, most hits filed as inhibitors | shares compounds with Pol eta inh-1 | Pol eta primer extension, TAMRA/BHQ fluorescence, 10 min | actives 64% (n = 2,600); also: potency is read from the fitted curve at half-maximal effect
* hit, by the source's call; u = inconclusive; x = not tested or not shown; ! = not active in a repeat; [ ] = dose if it differs, or a comment. Sampled rows, rich in hits. Any-hit rate of the full collection: about 2.4%. Calls follow the shape of the dose curve; as a rule, active = well fitted curve in the direction sought with a large enough effect; inconclusive = small, poorly fitted or top-dose-only effect, or another doubt; inactive = no such curve, though single readings can be large; an effect the other way counts as inactive or inconclusive.

SMILES	Pol eta inh-1	GLS inh	Pol iota inh	Pol kappa inh-1	Pol beta inh	APE1 inh	Pol eta inh-2	others
O=C(N/N=C/c1c(O)n(Cc2ccco2)c(=O)[nH]c1=O)c1ccccc1O	14µM*	0%	28µM*	79µM*	-29%	u	30*
CN(C)c1ccc(C=C2C(=O)NC(=S)NC2=O)cc1[N+](=O)[O-]	11%	105%	143%	-8%	u	2%	x
C[C@H]1CCC/C=C/[C@@H]2C[C@H](O)C[C@H]2[C@@H](O)/C=C/C(=O)O1	-19%	-2%	-1%	-2%	x	x	x
S=c1[nH]nc(C2CC2)n1Cc1ccccc1	6%	2%	14%	-18%	70%	17%	x
Cn1cccc1/C=C1\C(=O)NC(=O)N(Cc2ccccc2)C1=O	35µM*	1%	22µM*	50µM*	u	12%	u
CCc1ccc(N2C(=O)NC(=O)/C(=C\C=C\c3ccco3)C2=O)cc1	20µM*	-19%	7.1µM*	35µM*	u	u	30*	POLI cherry-pick=38*;Pol kappa inh-2=15*
CCC(C)n1c(O)c(/C=N/N2CCOCC2)c(=O)[nH]c1=S (centres undefined)	-18%	u	82%	-1%	25%	-5%	x
O=C1NC(=O)N(Cc2ccccc2)C(=O)/C1=C\c1ccco1	20µM*	-29%	u	28µM*	25µM*	u	34*	POLI cherry-pick=u
COc1ccc(-n2c(O)c(C=NCCN3CCN(C(C)=O)CC3)c(=O)[nH]c2=S)cc1	6%	14%	u	-16%	2%	40%	x
CCC(NC(=O)OC(C)(C)C)C(=O)Oc1cc(C)cc2oc(=O)c3c(c12)CCC3 (centres undefined)	-17%	12%	28%	0%	32%	5%	x
Cc1cccc(C)c1-n1nnnc1C(c1ccnc2ccccc12)N1CCC2(CC1)C(=O)NCN2c1ccccc1 (centres undefined)	x	7%	x	x	x	x	x
COc1ccc(N2C(=O)/C(=C/c3ccc(C)o3)C(=O)NC2=S)c(OC)c1	10µM*	u	11µM*	50µM*	40µM*	-9%	17*	POLI cherry-pick=47*;Pol kappa inh-2=3.4*
O=C1NC(=O)N(Cc2ccco2)C(=O)/C1=C/c1cccn1CCOc1ccccc1Cl	14µM*	-1%	11µM*	u	25µM*	15%	30*	POLI cherry-pick=67*;Pol kappa inh-2=60*
C=CCN1C(=O)NC(=O)/C(=C/c2ccoc2)C1=O	10µM*	-11%	20µM*	45µM*	28µM*	-10%	17*	POLI cherry-pick=21*
O=C1NC(=S)NC(=O)C1=Cc1c(Cl)cccc1Cl	-4%	-5%	17%	-13%	x	x	x
O=S(=O)(NCC(c1cccnc1)N1CCN(c2ccc(F)cc2)CC1)c1ccccc1 (centres undefined)	-16%	28%	9%	-9%	x	x	x
Cc1cc(/C=C2\C(=O)NC(=O)N(C)C2=O)c(C)n1-c1ccc2c(c1)OCO2	u	-12%	u	-40%	u	-3%	x
C=C(COC(=O)CCC(=O)O)CC1CC(O)[C@]2(C)OC3CC4OC5C[C@]6(C)O[C@]7(C)CCC8OC9C[C@]%10(C)OC%11C(C)=CC(=O)OC%11CC%10OC9C[C@@H](C)C8OC7CC6O[C@]5(C)C/C=C\C4OC3CC2O1 (some centres undefined)	1%	13%	u	-8%	0%	20%	x
Cc1cccc(C(=O)Nc2ccc(C(=O)OCc3cc(=O)n4nc(C5CC5)sc4n3)cc2)c1	u	-21%	-6%	-3%[60.1 µM]	-6%	x	x
CCC(=NCCO)c1c(O)n(-c2ccccc2)c(=O)[nH]c1=O	-8%	19%	1%	-2%	-1%	-4%	x
CCCCn1c(NC(=O)c2ccc(Br)o2)c(C(=O)OCC)c2nc3ccccc3nc21	22µM*	37%	u	-10%	u	6%	19*	POLI cherry-pick=42*
O=NN1CCCCC1	-17%	-3%	7%	-12%	x	11%	x
Cn1cccc1/C=C1/C(=O)NC(=O)N(Cc2ccccc2)C1=O	u	-4%	16µM*	79µM*	4%	-7%	76*
O=C1C=C(N2CC2)c2ccccc2C1=O	8.9µM*	u	x	x	x	x	30*	POLI cherry-pick=47*
COc1cccc2c1C(=O)c1c(O)c3c(c(O)c1C2=O)CC(O)(C(C)=NO)CC3OC1CC(N)C(O)C(C)O1 (centres undefined)	18µM*	7%	79µM*	u	x	x	43*	POLI cherry-pick=21*
COc1cc(OC)c(OC)cc1/C=C(\C#N)C(=O)NCc1cccs1	-19%	0%	32%	-17%	11%	-9%	x
O=C(Nc1ccc(F)cc1)N1Cc2ccccc2-n2nncc2C1	-4%	5%	x	x	x	x	x
CCOP(=O)(OCC)c1cccc(OP(=O)(c2cccc([N+](=O)[O-])c2)c2cccc([N+](=O)[O-])c2)c1	-16%	7%	59%	2%	22%	17%	x
